# Screening results as filed in PubChem.
# In the library only some 2.7% were active in any assay of this set; here they are far more common.
# PAFAH1B3 inh – PAFAH1B3 (human) inhibition; Q15102; recombinant PAFAH1B3, FP-rhodamine probe, fluorescence polarization; inhibition, % at 3.39 µM; 340,000 tested, 0.28% active;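 active means inhibition above the screen-wide average of all tested compounds plus 3 SD, cut at about 25% in these data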;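 further: 0% = enzyme with DMSO only and 100% = wells lacking PAFAH1B3 protein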
# pPAFAH inh – pPAFAH (human) enzyme inhibition. AID 463082. Q13093. recombinant pPAFAH, FP-rhodamine probe fluorescence polarization. 330,000 tested, 1.5% active. inhibition, % at 3.39 µM;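 active means inhibition above the mean inhibition across the screen plus 3 SD, cut at about 25% in these data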;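 further: inhibitors block binding of the rhodamine activity-based probe so polarization drops; 0% = enzyme with DMSO and 100% = wells lacking pPAFAH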
# Target sequence (Q13093 whole entry, looked up): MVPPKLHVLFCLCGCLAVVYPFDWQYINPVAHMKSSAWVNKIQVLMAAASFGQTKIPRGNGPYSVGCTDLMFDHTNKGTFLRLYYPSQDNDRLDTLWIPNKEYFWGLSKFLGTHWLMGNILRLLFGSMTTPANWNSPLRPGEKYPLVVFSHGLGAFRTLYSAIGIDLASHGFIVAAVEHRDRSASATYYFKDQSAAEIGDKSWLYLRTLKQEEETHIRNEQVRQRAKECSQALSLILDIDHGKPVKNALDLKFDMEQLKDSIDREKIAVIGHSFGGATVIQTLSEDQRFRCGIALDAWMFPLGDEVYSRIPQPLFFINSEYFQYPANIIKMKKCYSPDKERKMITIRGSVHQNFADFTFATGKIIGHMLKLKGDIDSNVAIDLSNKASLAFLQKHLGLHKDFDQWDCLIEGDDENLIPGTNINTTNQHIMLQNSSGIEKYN
# PAFAH1B2 FP inh – blocks human PAF acetylhydrolase 1b catalytic subunit 2; P68402; recombinant PAFAH1B2, FP-rhodamine activity probe, fluorescence polarization; inhibition, % at 3.39 µM; 340,000 tested, 1.2% active; AID 492953;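 active means inhibition above the mean of all tested compounds plus 3 SD, cut at about 24% in these data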;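 further: 0% = enzyme with DMSO and 100% = wells lacking PAFAH1B2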
# TCR CD3 inh – blocks the human TCR-CD3 interaction | TAMRA-labeled TCR probe fluorescence, biochemical | inhibition, % at 9.4 µM | 360,000 tested, 0.37% active; in the data active means inhibition above about 19%;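 further: recombinant mutant TCR 2C K166C tagged with TAMRA read by polarization; 0% = receptor in buffer alone and 100% = receptor with positive control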
# PAFAH2 FP inh – PAFAH2 (human) inhibition. Q99487. recombinant PAFAH2, FP-rhodamine activity probe, fluorescence polarization. inhibition, % at 3.39 µM. 340,000 tested, 0.99% active. AID 492956;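 active means inhibition above the mean over all tested compounds plus 3 SD, cut at about 30% in these data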;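 further: inhibitors block probe labeling of enzyme so polarization drops; 0% = enzyme with DMSO and 100% = wells lacking PAFAH2 protein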
# PAFAH2 FP conf – confirmation of human PAFAH2 inhibitors; shares compounds with PAFAH2 FP inh; recombinant PAFAH2, FP-rhodamine activity probe, fluorescence polarization; inhibition, % at 3.39 µM; 2,300 tested, 65% active;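 active means mean inhibition over three repeats above a set limit taken from the earlier primary screen, cut at about 30% in these data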;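 further: inhibitor blocks binding of rhodamine activity probe so polarization falls; 0% = enzyme with DMSO and 100% = wells lacking PAFAH2 protein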
# Starred values were filed as active, the others as inactive; · = no result given.
SMILES,PAFAH1B3 inh,pPAFAH inh,PAFAH1B2 FP inh,TCR CD3 inh,PAFAH2 FP inh,PAFAH2 FP conf
CC1(C)CCCN(C(=O)c2coc(=O)c(Br)c2)C1,11,·,7,-1,48*,21
CCOc1ccc(S(=O)(=O)/N=C(/Nc2ccc(C(C)=O)cc2)c2ccccc2)cc1,9,8,-1,2,57*,41*
O=C(NNC(=O)c1ccc(F)cc1F)c1ccc2c(c1)OCO2,-1,1,4,1,-2,·
Cc1cc(=O)[nH]c(SCC(=O)NC(C)C2CC3CCC2C3)c1C#N (stereo unspecified),0,23,18,-6,8,·
COc1ccc(C(=O)OCC(=O)Nc2cc(C)on2)c(OC)c1OC,2,3,2,0,68*,65*
O=C(COC(=O)c1ccc2c(c1)OCO2)Nc1cccc(F)c1,-3,7,0,-3,81*,84*
O=C(O)CCC(=O)Nc1ccc(C(=O)OCC(=O)c2ccc(Cl)cc2Cl)cc1,0,-7,8,6,62*,51*
Cc1ccc2nc(-c3ccccc3)oc(=O)c2c1,4,1,0,-7,86*,69*
CCCc1ccc(OCC(=O)Nc2cc(S(=O)(=O)CC)ccc2O)cc1,7,22,13,-3,33*,26
Cc1noc(C)c1S(=O)(=O)N(CC(=O)NCCc1ccccc1)c1ccc(C(C)C)cc1,5,-4,3,-11,4,·
COc1ccc(S(=O)(=O)Nc2cccc3c2O[C@H](CN(C)Cc2ccncc2)[C@@H](C)CN([C@H](C)CO)C3=O)cc1,-5,5,0,-1,-6,·
O=C(COC(=O)c1nc(Cl)ccc1Cl)Nc1ccc(Cl)cn1,1,6,-3,-6,0,·
COC(=O)C1=C(C)NC(=S)NC1c1cccc(OC)c1 (stereo unspecified),·,·,·,7,·,·
COC(=O)C1=C(C)N(Cc2ccccc2C(F)(F)F)C(=NCc2ccc3c(c2)OCO3)NC1CCc1ccccc1 (stereo unspecified),·,·,·,1,·,·
COc1cc(C(C)=O)ccc1COc1ccc(C(=O)OCC(N)=O)cc1OC,-1,-2,0,2,2,·
CCOC(=O)c1sc(N2C(=O)C(O)=C(C(=O)c3ccco3)C2c2cccc([N+](=O)[O-])c2)nc1C (stereo unspecified),6,12,-2,-2,42*,30*
Cc1ccn(CCNC(=O)C2CCC(=O)N(CCc3ccc(Cl)cc3)C2)n1 (stereo unspecified),5,0,2,2,1,·
CC(CCc1ccccc1)NC(=O)COC(=O)c1ccc(NC(N)=O)cc1 (stereo unspecified),4,0,6,4,67*,64*
COc1ccc(C(=O)OCC(=O)NCCCc2ccccc2)cc1[N+](=O)[O-],4,6,13,1,30*,12
CCN(CC)c1ccc(C(=O)OCC(=O)Nc2ncccn2)cc1,9,24,6,5,77*,70*
CCCC(Oc1ccc(Br)cc1)c1nc2c3cc(OC)c(OC)cc3nc(=S)n2[nH]1 (stereo unspecified),13,10,15,-2,33*,22
Cc1cccc(C)c1NC(=O)C1(C)CSCC(=O)N1CCCn1ccnc1 (stereo unspecified),·,·,·,3,·,·
N#Cc1cccc(NC(=O)COC(=O)c2ccccc2Sc2ccccc2C#N)c1,-2,-8,-6,3,45*,39*
O=C(/C(=N\Nc1ccc([N+](=O)[O-])cc1)Sc1nnnn1-c1ccccc1)c1ccccc1,2,10,16,-5,13,·
Cc1ccc(NS(=O)(=O)c2ccc(N/N=C/c3ccncc3)c([N+](=O)[O-])c2)c(C)c1,-6,24,-2,8,7,·
SMILES,PAFAH1B3 inh,pPAFAH inh,PAFAH1B2 FP inh,TCR CD3 inh,PAFAH2 FP inh,PAFAH2 FP conf
CCCCOC(=O)c1ccc(NC(=O)COC(=O)c2ccc3ncsc3c2)cc1,0,-4,-4,-4,61*,63*
Cc1cccc(C(=O)Nc2sc3c(c2C(=O)O)CCCC3)c1,7,12,18,2,13,·
O=C(COC(=O)/C=C/c1cccc(F)c1)Nc1ccccc1,12,10,3,7,76*,82*
O=C(COC(=O)c1ccccc1)Nc1cccc(S(=O)(=O)N2CCCCC2)c1,4,·,2,-2,40*,23
C/C=C/C(=O)OCC(=O)Nc1ccc(C)c(S(=O)(=O)N(C)C)c1,1,4,7,0,57*,48*
CC(C)n1nccc1NC(=O)COC(=O)c1ccc(NC(N)=O)cc1,6,3,5,-1,65*,46*
Cc1ccc(NC(=O)COC(=O)c2cccc(S(=O)(=O)N3CCCCCC3)c2)cc1,·,·,·,0,·,·
COc1ccc(C)cc1NC(=O)CN1CCN(S(=O)(=O)c2ccc(C(C)C)cc2)CC1,3,2,0,0,0,·
Cc1ccc(S(=O)(=O)NC(=O)C2(C)CCN2C(=O)c2cccc(F)c2)nc1 (stereo unspecified),·,·,·,-12,·,·
CCc1ccccc1SCc1noc(C(=O)NCC2CCCO2)c1C(=O)O (stereo unspecified),6,1,16,2,40*,26
O=C(O)CCCCCn1c(SCC(=O)N2CCCC2)nc2ccsc2c1=O,0,4,4,2,3,·
Cc1ccc(/C=C/C(=O)OCC(=O)c2ccc3c(c2)NC(=O)CO3)o1,5,3,5,5,5,·
Cc1c(C#N)c(O)[nH]c(=O)c1N=Nc1ccc(S(N)(=O)=O)cc1,14,19,9,2,47*,29
O=C(COC(=O)c1ccccc1)Nc1cc(S(=O)(=O)N2CCCCCC2)ccc1Cl,8,8,3,-7,30*,16
CSCCC(c1nnnn1C(C)(C)C)N1CCN(C/C=C/c2ccccc2)CC1 (stereo unspecified),·,·,·,-6,·,·
CN(C(=O)c1ccc(NC(=O)Cc2ccc(NC(=O)C3CCCN(C(=O)CCc4ccccc4)C3)cc2)cc1)C1CCCC1 (stereo unspecified),4,·,4,3,3,·
O=C(OCCOc1ccccc1F)c1cccc(S(=O)(=O)N2CCOCC2)c1,6,12,1,5,30*,18
COCCNC(=O)C1(C)CCN(C(=O)c2cc(C(C)(C)C)nn2C)C1 (stereo unspecified),·,·,·,-6,·,·
COc1ccc(Cc2nn3c(-c4ccccc4OC)nnc3s2)cc1,3,11,1,2,5,·
COc1ccc(NC(=O)c2cc(C)nn2-c2ccccc2)cc1,13,1,4,3,1,·
CCCCOCCCNC(=O)C[C@H]1C[C@@]2(C(=O)OC)C(=C[C@H](C(C)(C)C)O[C@@H]2C)N(CCC2=CCCCC2)C1=O,·,·,·,-1,·,·
CCn1c2ccccc2c2cc(NC(=O)COC(=O)c3cccc(S(=O)(=O)NC)c3)ccc21,10,14,-1,4,-4,·
COc1cccc(CC(=O)OCC(=O)NC2(C#N)CCCCC2)c1,4,14,1,-6,32*,14
O=C(/C=C/c1ccccc1)OCN1C(=O)c2ccccc2C1=O,3,10,-1,0,33*,10
CC(NC(=O)COC(=O)/C=C/c1ccco1)c1ccccc1 (stereo unspecified),1,1,6,-1,49*,38*
Nc1ccc(N2CCN(c3ccc(F)cc3)CC2)cc1,5,0,-2,-1,-2,·
